Out of some 6,200 compounds screened, about 2,900 (47%) were called active. Cut-off read from the data, not from the text of the source: active = inhibition above about 50%; inactive = the rest. So high a share suggests a set chosen from earlier hits. The list shows a part of the results.
Test: Mycobacterium tuberculosis growth inhibition, primary screen (AID 1259343)
Settings: inhibition: at 10 µM, stronger effect = higher value; outcome: 10 uM

Structure (SMILES) | inhibition
Clc1cccc(C2C=C(c3ccc(-c4ccccc4)cc3)Nc3nnnn32)c1Cl (stereo not given) | 93.5% (active)
CCN=c1scc(-c2ccc(Br)s2)n1N=CC1CCCCC1 | 36% (inactive)
O=C1CCCCC1Sc1nnnn1-c1ccc(O)cc1 (stereo not given) | 41% (inactive)
CN1CCc2c(sc(NC(=O)c3ccccc3)c2-c2nc3ccccc3s2)C1 | 29.3% (inactive)
Oc1c(C(c2ccc(Br)cc2)N2CCCC2)ccc2cccnc12 (stereo not given) | 77.3% (active)
O=[N+]([O-])c1ccc(NN=C2C3CC4CC2CC(O)(C4)C3)c([N+](=O)[O-])c1 | 25.5% (inactive)
C=CCN=c1scc(-c2ccc(OC(F)F)cc2)n1N=Cc1ccc2c(c1)OCO2 | -11.8% (inactive)
O=C(NCCc1cc(Cl)cc(Cl)c1)c1ccc2c(c1)COCO2 | 25.3% (inactive)
Cc1oc(-c2ccc(F)cc2F)nc1CN(C)Cc1ccccc1C(F)(F)F | 30.1% (inactive)
O=C(Nc1ccnn1C1CCCCC1)c1c(O)cc(F)cc1F | 29.4% (inactive)
O=C(Nc1ccccc1OCCCc1ccccc1)c1ccccn1 | 22.6% (inactive)
COc1ccc(NC(=O)c2sc(=O)n(Cc3cccc(F)c3)c2C)cc1 | 60.5% (active)
O=S(=O)(Nc1nc2ccccc2nc1OCC(F)(F)F)c1cccs1 | 71.9% (active)
Cc1cc(C)n(CC(O)COc2ccc(C(C)(C)C)cc2)n1 (stereo not given) | 44.2% (inactive)
CCOc1cccc(OCCCOc2ccccc2C(C)=O)c1 | 92.5% (active)
Cc1nc2cc(NC(=O)CN(C)S(=O)(=O)c3ccc(F)cc3)ccc2o1 | 23.8% (inactive)
O=C(Nc1ccc(-c2ccccc2)cc1)C1CC=CCC1C(=O)N1CCc2c([nH]c3ccccc23)C1 (stereo not given) | 91% (active)
CCOc1ccc2nc(CN3CCN(CC=C(C)C)C(CCO)C3)ccc2c1 (stereo not given) | inactive
Cc1cc2n(c1)CCn1c(C)ccc1-2 | -18.7% (inactive)
COc1ccc(OCCOc2ccc(C)cc2)cc1 | inactive
CC(C)c1cc(NCCN(C)C)n2ncc(-c3ccccc3)c2n1 | -10.7% (inactive)
Cc1nccn1CC(O)Cn1c2ccc(Cl)cc2c2cc(Cl)ccc21 (stereo not given) | 66.4% (active)
Cc1ccc(Cn2nc(C)c(C=c3s/c(=C\C(=O)C(C)(C)C)[nH]c3=O)c2C)cc1 | 9.64% (inactive)
O=C(NCCc1cccc(Cl)c1)N1CCc2ccccc2C1 | 83.4% (active)
CC(Nc1nc(-c2cccs2)nc2ccccc12)C1CCCO1 (stereo not given) | -41.2% (inactive)

Structure (SMILES) | inhibition
C=CCn1c(SCCCC)nc(O)cc1=O | 33.7% (inactive)
C=CCn1c(COc2ccc3ccccc3c2)nc2ccccc21 | 26.8% (inactive)
O=C(CSc1nncs1)Nc1ccc2oc3ccccc3c2c1 | 92.2% (active)
O=C(Nc1cccc(-c2cccc(Cl)c2)c1)C1CCN(C(=O)c2ccccc2)CC1 | 85.9% (active)
Cc1cccn2c(=O)c(C=NCCO)c(NCc3ccco3)nc12 | 45.5% (inactive)
CN(Cc1cccnc1)c1ccc2c(-c3ccccc3F)noc2n1 | 90.6% (active)
CCOc1cc(C(=O)Nc2cc(C)nn2-c2nc(C)c(CC)c(=O)[nH]2)cc(OCC)c1OCC | -22.4% (inactive)
CC(c1cccs1)N(C)C(=O)COc1ccc(F)cc1 (stereo not given) | 59.8% (active)
O=C(O)c1cc(Oc2ccc([N+](=O)[O-])cc2)cc(Oc2ccc([N+](=O)[O-])cc2)c1 | 60.2% (active)
CNC(=O)c1sc(N2CCN(c3ccccc3F)CC2)nc1C | 33.2% (inactive)
CCC1(C)Oc2ccccc2C2CC(c3ccccc3)=NN21 (stereo not given) | -17% (inactive)
CC(C)C(=O)N1CCC1(C)C(=O)Nc1ccc(-n2cccc2)cc1 (stereo not given) | 92.6% (active)
CCN(C(=O)c1ccc2c(=O)n(CC)c(=O)[nH]c2c1)c1ccccc1C | -22.1% (inactive)
Cc1nn2c(NCCN3CCOCC3)cc(-c3ccccc3)nc2c1-c1ccccc1 | 48.5% (inactive)
COc1ccc2c(C)nc(N=C(N)N)nc2c1 | 38.5% (inactive)
CCOc1ccc2oc(C(=O)NC(C)(C)CC)c(C)c2c1 | 64% (active)
CCCOC(=O)c1ccc(NC(=O)c2cc(CCC)[nH]n2)cc1 | 65% (active)
Cc1cc([N+](=O)[O-])cc(C(C)(C)C)c1O | 101% (active)
O=c1oc2ccccc2c(O)c1C(c1ccc2c(c1)OCO2)c1c(O)c2ccccc2oc1=O | 54.4% (active)
CNC(=S)Nc1ccc(N2CCOCC2)cc1 | 101% (active)
Cc1nc(-n2nc(-c3ccco3)cc2NC(=O)COc2ccc(F)cc2)[nH]c(=O)c1C | 100% (active)
Cc1oc(C)c(C(=O)NC2(c3ccccc3)CCC2)c1Br | 20.5% (inactive)
CCc1cc(=O)[nH]c(-n2nc(C)cc2NC(=O)c2cc(Cl)ccc2OC)n1 | 102% (active)
CCCCn1nc(C)c(C(=O)NCc2ccc(Cl)s2)c1Cl | -14.6% (inactive)
O=C(COC(=O)c1n[nH]c(=O)c2ccccc12)Nc1ccc2c(c1)CCC2 | 37.8% (inactive)

Structure (SMILES) | inhibition
S=c1[nH]nc(-c2ccccc2)c2ccccc12 | 70.8% (active)
CC(C)=CCCC(C)(O)c1cc(C(N)=O)no1 (stereo not given) | 32.2% (inactive)
Cc1cc(Cl)ccc1OCC(O)CN1CCN(c2ccccc2)CC1 (stereo not given) | 51.6% (active)
OCC1(Cc2ccccc2)CCCN(c2ccc(-c3ccccc3)nn2)C1 (stereo not given) | 23.4% (inactive)
CNC(=O)Cc1ccc(-c2cc(OC)ccc2F)cc1 | 57.2% (active)
CN(c1ccccc1)S(=O)(=O)c1cccc(NC(=O)C2CC2)c1 | 95% (active)
CC1(C)C2CCC1(C)C(NC(=O)COc1ccccc1Cl)C2 (stereo not given) | 91.4% (active)
Cc1nn2c(NCCCN(C)C)cc(-c3ccccc3)nc2c1-c1ccccc1 | -0.28% (inactive)
O=C1CCC(=O)N1c1ccc(-c2nc3sc4c(c3c(=O)o2)CCC4)cc1 | -4.37% (inactive)
Oc1c(Cl)cc(Cl)cc1C1=NNC(c2ccccc2F)C1 (stereo not given) | 38.9% (inactive)
O=C(NCC1CCN(c2ccccc2)C1)N1CCCC1C1CCCC1 (stereo not given) | 67.7% (active)
COC(=O)C(C)Sc1ncnc2c1nnn2-c1ccc(OC)cc1 (stereo not given) | 72.2% (active)
Cc1cc(S(=O)(=O)Nc2cccc(Br)c2)ccc1Br | 39.6% (inactive)
c1csc(-c2cnc3ccc(-c4ccncc4)nn23)c1 | 74.1% (active)
C=CCNC(=O)N(Cc1ccccn1)c1ccc(Oc2cccc(F)c2)nc1 | 39.1% (inactive)
C=Cc1ccc(Cn2c(C)c(C(=O)Nc3ccc(OC)cc3)sc2=O)cc1 | 2.61% (inactive)
O=[N+]([O-])c1ccc(C=NNc2ccc(Cl)cc2)o1 | -17.5% (inactive)
O=[N+]([O-])c1ccccc1NN=C1CCCCc2ccccc21 | 5.1% (inactive)
c1ccc(-c2cnc(CSc3nnnn3C3CC3)o2)cc1 | 18.6% (inactive)
CN(Cc1cc(-c2ccncc2)no1)Cc1cc2ccccc2o1 | 23.3% (inactive)
COc1cc(C(=O)N2CCOC(COc3ccc(C)cc3)C2)cc(Cl)n1 (stereo not given) | 29.3% (inactive)
OC(c1ccccc1)C1CCN(c2cncc(Cl)n2)CC1 (stereo not given) | 44.6% (inactive)
C(=NN1CCOCC1)c1cn(-c2ccccc2)nc1-c1cc2ccccc2o1 | 88.6% (active)
Cc1cnc(C)c(N2CCN(Cc3nc(-c4ccc5c(c4)OCO5)no3)CC2)n1 | 92.2% (active)
CCNC(=O)c1ccccc1OCc1cccc(Br)c1 | 19.8% (inactive)

Structure (SMILES) | inhibition
COc1ccc(-c2csc(C(O)c3cccc(Cl)c3)n2)cn1 (stereo not given) | 40.1% (inactive)
O=c1c(Oc2ccccc2)coc2cc(O)ccc12 | 88.5% (active)
OC1(C2(O)CC(c3ccccc3)NO2)CCCCC1 (stereo not given) | 27.1% (inactive)
CC(C)c1cc(C(=O)N2CCCC(N3CCN(c4cccc(C(F)(F)F)c4)CC3)C2)on1 (stereo not given) | 46.1% (inactive)
Cc1ccc(C(=O)NCc2ccc(-c3ccc(O)cc3)cc2)o1 | 40.6% (inactive)
CC(=NNC(=S)NC1CCCCC1)c1ccc(C)o1 | -13.8% (inactive)
CSCCCNC(=S)Nc1ccc(N2CCOCC2)cc1 | 20.7% (inactive)
CCc1c(C)nc(-n2nc(C)cc2NC(=O)c2ccccc2SC)[nH]c1=O | 100% (active)
Cc1ccc(/C=C/c2nc3scc(CC(C)C)c3c(=O)[nH]2)s1 | -12.6% (inactive)
CN1CCN(c2ccc3nc(-c4c(N)c5c(F)cccc5[nH]c4=O)[nH]c3c2)CC1 | 30.7% (inactive)
O=C(OC1CCCC1)c1ccc(NC(=O)C2COCCO2)cc1 (stereo not given) | 84.8% (active)
Cc1ccc(-c2cc(C(=O)O)n[nH]2)s1 | 99.8% (active)
CCOC(=O)NCC(=O)N(Cc1ccc(C(F)(F)F)cc1)C1CC1 | -10.5% (inactive)
CN(Cc1nc(COc2ccccc2)no1)CC1CCOCC1 | 29.5% (inactive)
O=C(CCl)N1CCCc2cc([N+](=O)[O-])ccc21 | 102% (active)
Cc1cc(=O)[nH]c(-n2nc(C3CC3)cc2NC(=O)c2ccccc2Cl)n1 | 101% (active)
CN(Cc1cccc(NC(=O)C(C)(C)C)c1)C(=O)C(F)(F)F | 4.53% (inactive)
CN(CC1CCCCO1)C(=O)c1cc(COc2cncc(Cl)c2)on1 (stereo not given) | 95.4% (active)
Cc1cccc2nc(-c3ccc(C(C)(C)C)cc3)c(NC(C)(C)C)n12 | 73.6% (active)
O=C(c1ccco1)N1CCC(CCc2ccc(-c3ccccc3)cc2)CC1 | 81% (active)
Cc1ccc(Cn2ncc3c(Nc4ccc(C)cc4)ncnc32)cc1 | 35.1% (inactive)
COc1cc(-c2c(NC(=O)CC(C)C)oc3c(C)cccc3c2=O)cc(OC)c1OC | -22.3% (inactive)
O=C(NCc1ccccc1)c1cccc(OC2CCN(C3Cc4ccccc4C3)CC2)c1 | 82.7% (active)
CCCCCCCCc1nnc(N)s1 | 89.3% (active)
COc1ccc(NC2CC(O)C(CO)O2)cc1 (stereo not given) | inactive
